Pf growth 48h: inhibits P. falciparum growth in the first generation, 48 h | P. falciparum luciferase growth in erythrocytes, 48 h | AID 504832 | Potency, µM (doses to about 28.7 µM), inactives show at the highest dose activity change, negative = inhibition, usual class: inhibitors | actives 5.9% (n = 310,000); also: potency is read from the fitted curve at half-maximal effect; % is scaled to controls: 0 for no effect and ±100 for the full control effect
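Luciferase-expressing P. falciparum in infected erythrocytes (2% hematocrit, 0.1% parasitemia final) in RPMI 1640/0.5% Albumax were exposed to compound for 48 hours at 37 C, 5% CO2; growth read as luminescence.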
CHX counter: counter-screen hit for Shiga toxin inhibitors, cycloheximide. actives 12% (n = 300,000). cell reporter, cycloheximide protein synthesis inhibition counterscreen. max response, %. AID 2314; in the data active = max response mostly above about 13%, no sharp cut-off; inactive = mostly below about 14%; also: read at 38.3 µM for the half of the compounds with a filed dose; 0% is about no effect
NS1 inh: influenza NS1 inhibition. Potency, µM (highest dose often 46.1 µM), for inactives: top-dose activity, positive = more growth. actives 0.4% (n = 270,000); calls by dose curve; also: potency is read from the fitted curve at half-maximal effect; actives are rising curves; nearly all actives have a fitted effect of over 50% in size
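Read-out: OD600 growth recovery of NS1-expressing budding yeast. Cells grown overnight at 30C in -URA glucose medium, washed, resuspended and diluted 1:100 in 2% galactose assay medium, pH 6.0. Same strain lacking NS1 served as positive control.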
Sm TGR block: blocks Schistosoma mansoni thioredoxin glutathione reductase. purified TGR, DTNB reduction, TNB absorbance 405 nm. Potency, µM (doses to about 114 µM), for inactives: top-dose activity change, negative = inhibition, usual class: inhibitors. actives 3% (n = 360,000). AID 485364; also: potency is read from the fitted curve at half-maximal effect; % is scaled to controls: 0 for no effect and ±100 for the full control effect; nearly all actives have a fitted effect of over 60% in size
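Kinetic colorimetric format: TGR-catalysed, NADPH-driven DTNB reduction monitored via TNB absorbance. Enzyme dispensed at 20 nM; compound exposure 15 min at room temperature before reaction start.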
Shiga inhibitor: blocks Shiga toxin action in Vero cells; AID 2315; inhibition, % at 38.7 µM; Vero cells, Shiga toxin protein synthesis inhibition reporter; actives 9.2% (n = 290,000); in the data active = inhibition mostly above about 28%, no sharp cut-off; inactive = mostly below about 43%; also: 0% is about no effect
Pf growth 96h: P. falciparum growth inhibition at 96 hours. P. falciparum luciferase reporter growth, 96 h. Potency, µM (series often up to 28.7 µM), inactives show at the top dose activity change, negative = inhibition, hits mostly inhibitors. actives 6.9% (n = 320,000); also: potency is read from the fitted curve at half-maximal effect; % is scaled to controls: 0 for no effect and ±100 for the full control effect
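Delayed-death screen, second-generation endpoint: infected erythrocytes, 2% hematocrit, 0.05% parasitemia final; 96 hours at 37 C, 5% CO2; luciferase detection reagent; luminescence decrease equals reduced growth.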
Active calls of the source: *; ? = inconclusive; · = no result shown; [ ] = dose if it differs, or a comment. Compounds with a hit are over-represented: about 21% of the library has one in this group of screens. Unless noted, calls follow the shape of the dose curve; as a rule, active = well fitted curve in the direction sought with a large enough effect; inconclusive = small, poorly fitted or top-dose-only effect, or another doubt; inactive = no such curve, though single readings can be large; an effect the other way counts as inactive or inconclusive.

SMILES	Pf growth 48h	CHX counter	NS1 inh	Sm TGR block	Shiga inhibitor	Pf growth 96h
O=C(Nc1nnc2n1CCS2)c1ccc(F)cc1F	·	·	·	6%	·	·
CC(C)Cn1c(N)c(C(=O)COC(=O)C2CCCCC2)c(=O)n(C)c1=O	0%	-2	-10%	-7%	27	0%
Cc1c(C(=O)N2CCCCC2)oc2ccc(S(=O)(=O)N3CC(C)CC(C)C3)cc12 (stereo not drawn)	?	-5	-35%	-10%	-7	12µM*
CCN1CCN(C(c2cccc(OC)c2OC)c2nnnn2Cc2ccco2)CC1 (stereo not drawn)	21%	-2	4%	0%[57.1 µM]	-7	16%
C/C(=N\NC(=O)C1CC1)c1ccc(OC(F)F)cc1	?	9	-3%	3%	51*	?
COC(=O)c1ccc(C23CC4(C2)[C@H](CN(Cc2ccc(-c5ccccc5)cc2)[C@@H]4c2ccccc2)C3c2ccccc2)cc1 (stereo partly drawn)	?	-4	0%	-33%	17	?
Cn1c(N)c(S(=O)(=O)N2CCCC2)c(=O)n(C)c1=O	6%	-2	3%	-4%	-11	33%
CCOC(=O)N1CCN(C(=O)CCSc2ccccc2)CC1	112%	54*	-9%	2%	85*	15%
CS(=O)(=O)c1cnc2c(-c3ccc(F)cc3)cnn2c1N	76%	58*	6%	-2%	61*	188%
CC(=O)Nc1sc2c(c1C(c1ccccc1)N1CCOCC1)CCCC2 (stereo not drawn)	?	10	1%	-31%	21	·
Cc1nc2cc(NC(=O)Nc3cccc([N+](=O)[O-])c3)ccc2n1C	-54%	46*	1%	-1%	·	-24%
Cc1ccc(C)c(C(=O)O/N=C(\N)c2ccc(Br)cc2)c1	·	21	-67%	12%	31	-3%
COc1ccc2nc(NC(=O)c3cc(=O)c4cc(C)c(C)cc4o3)sc2c1	·	·	·	1%	·	·
Cc1ccc(-c2noc(CN(C3CCCCC3)S(=O)(=O)c3ccc(F)cc3)n2)cc1	·	·	·	8%	·	·
COc1ccc(C(=O)NC(=S)Nc2cc(C)ccn2)cc1[N+](=O)[O-]	31%	7	16%	-7%	-8	4.7µM*
CCC(=O)Nc1nnc(-c2ccco2)o1	·	-5	0%	-7%	-9	11%
CC(C)Cn1c(N)c(C(=O)COC(=O)c2cc(-c3ccccc3)nc3ccccc23)c(=O)n(C)c1=O	?	-3	8%	0%	-8	12µM*
Cc1ccc(Cl)cc1NC(=O)CN1C=NS(=O)(=O)c2ccccc21	·	·	·	1%	·	·
Cc1ccc2sc(NNC(=O)c3cc(=O)c4ccccc4o3)nc2c1C	-34%	16*	16%	-4%	44*	?
COc1ccc(NC(=O)C(NS(=O)(=O)c2cccs2)C(C)C)cc1Cl (stereo not drawn)	-5%	-5	-3%	3%	-8	13%
COc1ccc(NC(=O)c2ccco2)c(OC)c1	72%	42*	-17%	-6%	74*	?
Cc1oc(-c2cccc(Cl)c2)nc1CN1CCCC(C(=O)N2CCN(c3ccc(F)cc3)CC2)C1 (stereo not drawn)	·	·	·	1%	·	·
O=C1C2C3C=CC(C3)C2C(=O)N1c1ccc(N2CCN(c3ccccn3)CC2)c([N+](=O)[O-])c1 (stereo not drawn)	0%	3	·	3%	11	?
C/C(CC(=O)Nc1ccc(C)c(Cl)c1)=N\NC(=O)c1cccc(O)c1	3%	57*	4%	?	56*	?
CC(C)(C)NC(=O)CC1C(=O)NCCN1Cc1c(F)cccc1Cl (stereo not drawn)	?	-3	4%	0%	-5	?
SMILES	Pf growth 48h	CHX counter	NS1 inh	Sm TGR block	Shiga inhibitor	Pf growth 96h
O=C(OCC(=O)N1CCc2ccccc2C1)c1cccs1	1.5µM*	47*	-6%	-3%	77*	-7%
COc1cccc(CN(C)C(=O)c2cc(-c3ccc(F)cc3)nc3ccccc23)c1	?	-4	10%	2.2µM*	-14	13µM*
Cc1ccc(NS(=O)(=O)c2ccc(NC(=O)N3CCCCC3)cc2)cc1	?	5	8%	7%	25	1.5µM*
CN(C)c1ccc(-c2cccc(C3CC=CC4C3C(=O)N(Cc3ccccc3)C4c3ccc4ccccc4c3)c2)cc1 (stereo not drawn)	9.3µM*	4	-1%	-27%	21	?
Cc1nc2cc(NC(=O)Nc3ccc(Br)cc3)ccc2o1	88%	47*	-8%	-3%	99*	-3%
S=C(NCCc1ccccn1)Nc1ccc(Cl)c(Cl)c1	-6%	2	7%	2%	41*	?
COc1cc(O)c(C(CC(=O)N2CCOCC2)c2ccc3c(c2)OCO3)c(OC)c1 (stereo not drawn)	?	-1	3%	-5%	-3	17%
CCCn1c(CNC(=O)c2ccccc2)nc2ccccc21	2%	-3	-10%	-2%	2	2.9µM*
O=C(c1cccc(C(F)(F)F)c1)N1CCCCCC1	23%	-1	5%	5%	17	?
COc1cc(/C=N/Nc2ccc(F)cc2F)cc(OC)c1OC	-11%	9	-8%	-13%	39	-100%
CCOC(=O)C(C(C)=O)c1c(Br)c(O)c(O)c2c(C(=O)c3ccc(C)cc3)coc12 (stereo not drawn)	·	19*	-60%	4.5µM*	34	·
C=CSc1sc(Cl)c(N(CC)CC)c1[N+](=O)[O-]	1%	-1	15%	·	-2	6%
Cn1nccc1C(=O)Oc1cccc(/C=N/NC(=O)c2ccccc2O)c1	9%	18	·	9%	33*	37%
CCO[C@@H]1OC(C(=O)N2CCN(Cc3ccc4c(c3)OCO4)CC2)=C[C@H](c2csc3ccccc23)[C@H]1CCCO	?	7	-17%	5%	-11	2.1µM*
Cn1c2ccccc2c2cc(/C=N/NC(=O)c3ccccc3F)ccc21	?	41*	-38%	12%	79*	?
CC(C)Cn1cc(NC(=O)Nc2cccc(C(F)(F)F)c2)c2ccccc2c1=O	·	·	·	14%	·	·
Cc1ccc(Sc2ccc(NC(=O)CCl)cc2)cc1C	1.5µM*	11*	-46%	?	18*	0.83µM*
Clc1ccc(-c2ccc(CNCC3CCCO3)o2)cc1 (stereo not drawn)	34%	35*	-3%	-27%	96*	55%
CC(=O)c1sc(-c2ccccc2Cl)nc1C	-14%	-1	-2%	20%	-1	59%
CCOC(=O)c1oc2c(c1C)/C(=N/O)CCC2	46%	41*	-25%	19%	66*	84%
CCOC(=O)c1ccc(N=Cc2nc(-c3ccccc3)oc2OC(C)=O)cc1	·	10	-4%	?	-4	16%
O=C(CCCn1c(=O)c2ccccc2n(Cc2cccc(Cl)c2)c1=O)NCCc1ccc(Cl)cc1	·	·	·	9%	·	·
CCOC(=O)c1c(CN2CCOCC2)n(-c2ccccc2)c2cc(Br)c(O)c(CN(C)C)c12	13µM*	-2	7%	0%	-17	2.6µM*

High-throughput results (PubChem BioAssay)
